PubChem BioAssay (NCI)
About 83,000 compounds went through this panel and 20% of them were active in at least one assay; those are over-represented in the sample as a whole.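 Cells were grown in 96-well plates and exposed to the test compound at a single concentration for 48 hours; results are reported as percent growth, with values below 10 considered active.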 Active and inactive are the calls of the source.

How the values were obtained:
Test in all cases: NCI-60 one-dose screen, 48 h (100 = growth as untreated, 0 = no growth, -100 = all killed)
Details in all cases: 10 µM
SN12C renal = tested on: SN12C renal
UO-31 renal = tested on: UO-31 renal
TK-10 renal = tested on: TK-10 renal
ACHN renal = tested on: ACHN renal
CAKI-1 renal = tested on: CAKI-1 renal
A498 renal = tested on: A498 renal
CCRF-CEM leukemia = tested on: CCRF-CEM leukemia
MOLT-4 leukemia = tested on: MOLT-4 leukemia
RPMI-8226 leukemia = tested on: RPMI-8226 leukemia
OVCAR-8 ovarian = tested on: OVCAR-8 ovarian
OVCAR-5 ovarian = tested on: OVCAR-5 ovarian
OVCAR-4 ovarian = tested on: OVCAR-4 ovarian
SK-OV-3 ovarian = tested on: SK-OV-3 ovarian
IGROV1 ovarian = tested on: IGROV1 ovarian
OVCAR-3 ovarian = tested on: OVCAR-3 ovarian
HS 578T breast = tested on: HS 578T breast
NCI/ADR-RES ovarian = tested on: NCI/ADR-RES ovarian
T-47D breast = tested on: T-47D breast
SR leukemia = tested on: SR leukemia

Measured: growth

Cc1ccc(NC(=O)NC2CCCCC2)cc1
inactive: SN12C renal 106% | UO-31 renal 96% | TK-10 renal 110% | ACHN renal 106% | CAKI-1 renal 104% | A498 renal 98.2% | CCRF-CEM leukemia 98.9% | MOLT-4 leukemia 102% | RPMI-8226 leukemia 108% | OVCAR-8 ovarian 106% | OVCAR-5 ovarian 103% | OVCAR-4 ovarian 114% | SK-OV-3 ovarian 95.8% | IGROV1 ovarian 105% | OVCAR-3 ovarian 109% | HS 578T breast 107% | NCI/ADR-RES ovarian 110% | T-47D breast 93.2%

C#Cc1ccc(-n2c(/C=C/c3ccc(C(F)(F)F)cc3)nc3ncccc3c2=O)cc1
inactive: SN12C renal 26.6% | UO-31 renal 11.6% | TK-10 renal 11.4% | ACHN renal 19% | CAKI-1 renal 14.9% | A498 renal 43.7% | MOLT-4 leukemia 10.2% | OVCAR-8 ovarian 17.2% | IGROV1 ovarian 34% | HS 578T breast 72.4% | NCI/ADR-RES ovarian 29.3% | T-47D breast 35.4%
active: CCRF-CEM leukemia 3.18% | SR leukemia 0.507% | RPMI-8226 leukemia -9.89% | OVCAR-4 ovarian -42.6% | OVCAR-3 ovarian -8.86%

C#Cc1ccc(-n2c(/C=C/c3ccc(Cl)c(F)c3)nc3ncccc3c2=O)cc1
active: SN12C renal -4.94% | UO-31 renal -82.5% | TK-10 renal -44.6% | ACHN renal 0.478% | CAKI-1 renal -14.2% | A498 renal -39% | CCRF-CEM leukemia 1.54% | MOLT-4 leukemia -18.6% | SR leukemia -25.2% | RPMI-8226 leukemia -14.9% | OVCAR-8 ovarian -17.4% | OVCAR-4 ovarian -88.5% | IGROV1 ovarian -54.5% | OVCAR-3 ovarian -79.8% | NCI/ADR-RES ovarian 1.19% | T-47D breast -39%
inactive: OVCAR-5 ovarian 24.1% | HS 578T breast 13.8%

C/C(=N\Nc1nc2ccccc2s1)c1ccncn1
inactive: SN12C renal 46.7% | UO-31 renal 19.8% | TK-10 renal 50.6% | ACHN renal 12.6% | CAKI-1 renal 29.9% | A498 renal 63.3% | SR leukemia 17.8% | OVCAR-5 ovarian 38.9% | SK-OV-3 ovarian 37.7% | OVCAR-3 ovarian 21.2% | HS 578T breast 73.5% | NCI/ADR-RES ovarian 22.9%
active: CCRF-CEM leukemia 5.95% | MOLT-4 leukemia 2.87% | RPMI-8226 leukemia -26.4% | OVCAR-4 ovarian -12.3% | T-47D breast -0.411%

CCOC(=O)c1ccoc1
inactive: SN12C renal 103% | UO-31 renal 95.4% | TK-10 renal 109% | ACHN renal 96.5% | CAKI-1 renal 98.1% | A498 renal 73.7% | CCRF-CEM leukemia 100% | MOLT-4 leukemia 90.1% | RPMI-8226 leukemia 102% | OVCAR-8 ovarian 101% | OVCAR-5 ovarian 90.7% | OVCAR-4 ovarian 104% | SK-OV-3 ovarian 93.3% | IGROV1 ovarian 101% | OVCAR-3 ovarian 101% | HS 578T breast 100% | NCI/ADR-RES ovarian 108% | T-47D breast 94.3%

COc1cc(-c2cc(/C=C3\C(=O)Nc4ccccc43)[nH]n2)cc(OC)c1OC
inactive: SN12C renal 53.7% | UO-31 renal 37.2% | TK-10 renal 68.1% | ACHN renal 51.1% | CAKI-1 renal 25.4% | A498 renal 46.5% | CCRF-CEM leukemia 22.3% | SR leukemia 34.1% | RPMI-8226 leukemia 24.3% | OVCAR-8 ovarian 40.8% | OVCAR-5 ovarian 77.6% | OVCAR-4 ovarian 42% | IGROV1 ovarian 43% | OVCAR-3 ovarian 57.8% | HS 578T breast 49.6% | NCI/ADR-RES ovarian 35.2% | T-47D breast 20.9%
active: MOLT-4 leukemia 6.03%

CCCCCCc1cc(N=Nc2ccc(S(=O)(=O)Nc3cc(C)nc(C)n3)cc2)c(O)cc1O
inactive: SN12C renal 97.2% | UO-31 renal 74.5% | TK-10 renal 107% | ACHN renal 99.1% | CAKI-1 renal 98.9% | A498 renal 98.7% | CCRF-CEM leukemia 94.8% | MOLT-4 leukemia 88.7% | SR leukemia 91.9% | RPMI-8226 leukemia 95.5% | OVCAR-8 ovarian 99.7% | OVCAR-4 ovarian 108% | SK-OV-3 ovarian 101% | IGROV1 ovarian 96.2% | OVCAR-3 ovarian 109% | HS 578T breast 110% | T-47D breast 93.9%

COc1cc(-c2nc(Nc3nc4ccccc4s3)[nH]c(=O)c2C#N)cc(OC)c1O
inactive: SN12C renal 102% | UO-31 renal 88.1% | TK-10 renal 112% | ACHN renal 102% | CAKI-1 renal 113% | A498 renal 103% | CCRF-CEM leukemia 103% | MOLT-4 leukemia 94.7% | SR leukemia 108% | RPMI-8226 leukemia 89.9% | OVCAR-8 ovarian 99% | OVCAR-4 ovarian 109% | SK-OV-3 ovarian 108% | IGROV1 ovarian 128% | OVCAR-3 ovarian 104% | HS 578T breast 107% | NCI/ADR-RES ovarian 111% | T-47D breast 102%

N=C(N)c1ccc(-c2ccc(-c3cccs3)o2)cc1
inactive: SN12C renal 54.5% | UO-31 renal 65.9% | TK-10 renal 96.5% | ACHN renal 62.7% | CAKI-1 renal 37.8% | A498 renal 33.5% | CCRF-CEM leukemia 19.9% | OVCAR-8 ovarian 60% | OVCAR-5 ovarian 70.3% | OVCAR-4 ovarian 41.6% | IGROV1 ovarian 67.5% | OVCAR-3 ovarian 71.7% | HS 578T breast 70.3% | NCI/ADR-RES ovarian 71.5% | T-47D breast 43.8%
active: MOLT-4 leukemia -2.16% | SR leukemia -24.5% | RPMI-8226 leukemia -25.4%

COc1ccc(S(=O)(=O)NCCCNc2nccc(-c3c(-c4ccc(F)cc4)nc4sccn34)n2)cc1
inactive: SN12C renal 59.5% | UO-31 renal 22.1% | TK-10 renal 60.5% | ACHN renal 36.5% | CAKI-1 renal 39.4% | A498 renal 58.5% | CCRF-CEM leukemia 37.6% | MOLT-4 leukemia 34.4% | SR leukemia 28.3% | RPMI-8226 leukemia 47.8% | OVCAR-8 ovarian 41.9% | OVCAR-4 ovarian 77.3% | SK-OV-3 ovarian 74.5% | IGROV1 ovarian 30.2% | OVCAR-3 ovarian 74.9% | HS 578T breast 83% | NCI/ADR-RES ovarian 53.3% | T-47D breast 24.2%

COc1cc(-c2nn3c(/C=C4/C(=O)Nc5ccccc54)c(-c4ccc(C)cc4)nc3s2)cc(OC)c1OC
inactive: SN12C renal 73.2% | UO-31 renal 73.1% | ACHN renal 81.1% | CAKI-1 renal 64.6% | A498 renal 98.9% | CCRF-CEM leukemia 67.4% | MOLT-4 leukemia 47.8% | SR leukemia 26.5% | RPMI-8226 leukemia 45.4% | OVCAR-8 ovarian 46.8% | OVCAR-5 ovarian 85.9% | IGROV1 ovarian 77.4% | OVCAR-3 ovarian 43.6% | NCI/ADR-RES ovarian 41.8% | T-47D breast 63.6%
active: TK-10 renal -18.7% | OVCAR-4 ovarian -17.3% | HS 578T breast -19.4%

COc1cc2cc3c(nc2cc1OC)CCN3Cc1ccc(NC(=O)c2ccc(Cl)c(C(F)(F)F)c2)cc1
inactive: SN12C renal 91.3% | UO-31 renal 71.9% | TK-10 renal 131% | ACHN renal 84.7% | CAKI-1 renal 84.3% | A498 renal 130% | CCRF-CEM leukemia 91% | MOLT-4 leukemia 56.8% | SR leukemia 70.6% | RPMI-8226 leukemia 91.2% | OVCAR-8 ovarian 88.6% | OVCAR-5 ovarian 99.5% | OVCAR-4 ovarian 80.4% | IGROV1 ovarian 78.5% | OVCAR-3 ovarian 94.3% | HS 578T breast 98.5% | NCI/ADR-RES ovarian 99.4% | T-47D breast 64.2%

CC1(C)N=C(N)N=C(N)N1c1ccc(CCc2ccccc2)c(Cl)c1
inactive: SN12C renal 18.9% | UO-31 renal 87.9% | TK-10 renal 21% | ACHN renal 28.7% | CAKI-1 renal 53.2% | A498 renal 40.9% | CCRF-CEM leukemia 19.8% | MOLT-4 leukemia 20.2% | RPMI-8226 leukemia 26.2% | OVCAR-8 ovarian 16.8% | OVCAR-5 ovarian 36.3% | OVCAR-4 ovarian 38% | SK-OV-3 ovarian 36.3% | IGROV1 ovarian 28.1% | OVCAR-3 ovarian 23.7% | HS 578T breast 69.3% | NCI/ADR-RES ovarian 104% | T-47D breast 30.3%

CN(C)C(=S)N/N=C\C=N/NC(=S)N(C)C
active: RPMI-8226 leukemia 0.534% | OVCAR-4 ovarian -36.5% | IGROV1 ovarian -59.4% | OVCAR-3 ovarian 9.87%
inactive: SN12C renal 88.4% | UO-31 renal 31.7% | TK-10 renal 96.5% | ACHN renal 80% | CAKI-1 renal 74.1% | A498 renal 89% | CCRF-CEM leukemia 22.6% | MOLT-4 leukemia 10% | SR leukemia 35.4% | OVCAR-5 ovarian 95.2% | SK-OV-3 ovarian 49.9% | HS 578T breast 74.5% | NCI/ADR-RES ovarian 51.3% | T-47D breast 15%

O=C(O)CCCCSc1ncnc2nc[nH]c12
inactive: SN12C renal 107% | UO-31 renal 70% | TK-10 renal 98% | ACHN renal 102% | CAKI-1 renal 93.5% | A498 renal 132% | CCRF-CEM leukemia 101% | MOLT-4 leukemia 101% | RPMI-8226 leukemia 108% | OVCAR-8 ovarian 98.3% | OVCAR-5 ovarian 102% | OVCAR-4 ovarian 116% | SK-OV-3 ovarian 92.9% | IGROV1 ovarian 97.5% | OVCAR-3 ovarian 100% | HS 578T breast 122% | NCI/ADR-RES ovarian 107% | T-47D breast 97.2%

C/C(N)=C(\C#N)C(=O)c1ccccc1
inactive: SN12C renal 106% | UO-31 renal 86.4% | TK-10 renal 106% | ACHN renal 105% | CAKI-1 renal 107% | A498 renal 91.5% | CCRF-CEM leukemia 102% | MOLT-4 leukemia 110% | SR leukemia 112% | RPMI-8226 leukemia 99.2% | OVCAR-8 ovarian 103% | OVCAR-5 ovarian 97.9% | OVCAR-4 ovarian 104% | IGROV1 ovarian 101% | OVCAR-3 ovarian 112% | HS 578T breast 111% | NCI/ADR-RES ovarian 105% | T-47D breast 94.1%

COc1cc(-c2cc(/C=C3\C(=O)Nc4cc(Cl)ccc43)[nH]n2)cc(OC)c1OC
inactive: SN12C renal 12.1% | UO-31 renal 30.4% | TK-10 renal 60.9% | ACHN renal 58% | CAKI-1 renal 38.8% | A498 renal 50.4% | CCRF-CEM leukemia 13.2% | MOLT-4 leukemia 13.5% | SR leukemia 16.8% | OVCAR-8 ovarian 23.9% | OVCAR-4 ovarian 19% | SK-OV-3 ovarian 74.2% | OVCAR-3 ovarian 40.6% | HS 578T breast 12.6% | NCI/ADR-RES ovarian 10.2% | T-47D breast 24.9%
active: RPMI-8226 leukemia -28% | IGROV1 ovarian 4.31%
